Source: PubChem BioAssay
This is a sample that favours compounds with a hit; in the whole collection about 2.6% have one here.
PABP FP inh – PABP poly(A) RNA binding inhibitors, primary screen, biochemical, fluorescence polarization, uHTS; inhibition, % at 35 µM; Polyadenylate-binding protein 1 (Homo sapiens), P11940; 290,000 tested, 1% active;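 also: calls also rest on retests at 20 µM and on dose response follow-up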
CRFR2-BP antag – antagonists of CRF-BP/CRF-R2 complex, primary screen, cell-based, HEK293, calcium dye fluorescence, uHTS; inhibition, % at 11.8 µM; 350,000 tested, 0.59% active; AID 588475, 2011; CRF-induced calcium fluorescence;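 active = inhibition of the ligand-induced calcium signal above about 50% at the single tested concentration, limit read from the data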
MLLE-PAM2 inh – inhibitors of PABP1 MLLE–PAM2 peptide binding, primary screen, biochemical, fluorescence polarization, FITC-PAM2, GST-MLLE | Polyadenylate-binding protein 1 (Homo sapiens), P11940 | 360,000 tested, 0.36% active | inhibition, % at 20 µM | AID 588489, 2011; in the data active = inhibition above about 35%, passing the limit was not always enough;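 also: plate controls were DMSO wells with GST-MLLE for no effect and wells lacking GST-MLLE protein for full effect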
PHOSPHO1 block – PubChem AID 1565. Phosphoethanolamine/phosphocholine phosphatase (Homo sapiens), Q8TCT1. recombinant PHOSPHO1, absorbance phosphatase assay. inhibition, % at 13.3 µM. 290,000 tested, 1.1% active; in the data active = inhibition above about 60%
Target sequence (Q8TCT1 whole entry, looked up): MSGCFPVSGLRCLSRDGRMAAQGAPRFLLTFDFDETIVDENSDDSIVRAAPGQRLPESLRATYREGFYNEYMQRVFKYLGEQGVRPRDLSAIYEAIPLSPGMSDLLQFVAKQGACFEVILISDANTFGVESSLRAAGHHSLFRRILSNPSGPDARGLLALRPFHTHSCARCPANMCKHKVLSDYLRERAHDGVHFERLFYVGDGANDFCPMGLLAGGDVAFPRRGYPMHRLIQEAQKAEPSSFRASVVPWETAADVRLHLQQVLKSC
eIF4H FP inh – human eIF4H binding inhibitors, primary screen, translation initiation inhibitor project, biochemical, uHTS, fluorescence polarization. eIF4H fluorescence polarization binding assay. Eukaryotic translation initiation factor 4H (Homo sapiens), Q15056. inhibition, % at 35 µM. 290,000 tested, 0.94% active;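 also: calls also rest on retests at 20 µM and on dose response follow-up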
* marks the source's active call; other numbers are inactive results; ? = inconclusive; . = no result shown. Unless noted, no rule for the calls is given here.

SMILES	PABP FP inh	CRFR2-BP antag	MLLE-PAM2 inh	PHOSPHO1 block	eIF4H FP inh
Cc1c(/C=C(\C#N)c2nn(-c3ccccc3)c(N)c2C#N)c2ccccc2n1Cc1ccc(F)cc1	68*	-14	-39	5	52*
COc1ccc(Cn2nnnc2C(c2cc3ccc(OC)cc3[nH]c2=O)N2CCC(C)CC2)cc1 (centres undefined)	13	-3	12	49	8
CC(C)(C)CN1CCNC(=O)C1CC(=O)NCCc1ccccc1C(F)(F)F (centres undefined)	13	9	8	6	4
C[C@H](O)CNC(=O)c1[nH]cnc1C(=O)Nc1cccc(Cl)c1	.	23	-2	.	.
CCCNC(=S)Nc1ccc(Cl)cc1C	-6	-5	-4	-2	-9
CC(=O)c1cccc(-c2ccnc3c2CC(C(=O)NCc2ccco2)O3)c1 (centres undefined)	.	.	-6	.	.
COc1cc(-c2cc(-c3ccc(O)cc3)nc(N)c2C#N)ccc1O	7	31	-2	6	-3
Cc1ccc(S(=O)(=O)Nc2ccc(Nc3nccn4c(-c5ccc6ccccc6c5)cnc34)cc2)cc1	.	.	-9	.	.
COc1cc(-c2nn3c(Cc4ccccc4)nnc3s2)cc(OC)c1OC	-7	-27	24	77*	2
Cc1ccnc(N2C(=O)c3cccc4c([N+](=O)[O-])ccc(c34)C2=O)c1	14*	15	63*	-3	77*
COc1cc(OC)cc(C(=O)NCC2CCCN(Cc3cccc(C(C)=O)c3)C2)c1 (centres undefined)	-5	-14	10	19	-4
Cc1ccc2oc(NC3=NC4(CCCC4)C4=C(CCCC4=O)N3)nc2c1	.	.	-4	.	.
CNC(=O)c1nnsc1S(=O)c1ccc(Cl)cc1 (centres undefined)	-17	20	33	4	-5
Cc1cccc(-n2c(C)nc3cc(C(=O)NCCN4CCOCC4)ccc32)c1	.	-7	-5	.	.
Cc1ccc(C)c(C(C)NC(=O)c2ccccc2Br)c1 (centres undefined)	2	64*	3	2	-4
CCOC(=O)c1ccccc1NC(=O)N1CCn2c(C)ccc2C1CC (centres undefined)	116*	5	5	13	?
CC(C)c1ccc(NC(=O)CN2C(=O)NC3(CCCCCCC3)C2=O)cc1	.	10	-14	.	.
Cc1cc(Cl)ccc1-c1cc2nc(NCCCN(C)C)n(C)c(=O)c2s1	.	.	-6	.	.
O=C(CCc1ccc(S(=O)(=O)N2CCOCC2)cc1)N/N=C/c1ccc(F)cc1F	-2	-19	0	4	-6
Cc1ccc(NC(=O)CSCC(=O)N(C)Cc2c(F)cccc2Cl)cc1	.	11	11	.	.
O=C(O)CCCNc1cc(N2CCC3(CC2)OCCO3)c2noc3c2c1C(=O)c1ccccc1-3	105*	.	.	-16	115*
COc1ccc(S(=O)(=O)N2CCCCCC2)cc1C(=O)NCCc1ccccc1	.	112*	-9	.	.
C=CCCC(=O)Nc1nc(C)c(-c2csc(Nc3cc(Cl)ccc3OC)n2)s1	-11	-7	11	99*	-5
O=[N+]([O-])c1ccc(O)c(C=Nc2ccc3c(c2)OCO3)c1	-6	-6	9	6	1
CCOc1ccccc1NC(=O)COC(=O)C1COc2ccccc2O1 (centres undefined)	.	95*	-12	.	.
SMILES	PABP FP inh	CRFR2-BP antag	MLLE-PAM2 inh	PHOSPHO1 block	eIF4H FP inh
CCCS(=O)(=O)NC(=O)C1(C)CCCN(C(=O)c2ccc3c(c2)OCO3)C1 (centres undefined)	.	.	0	.	.
COc1cccc(NC(=O)[C@@H](NC(=O)N2CCn3c2nc2ccccc23)C(C)C)c1	-6	-11	4	49	-5
CCCCCC(=O)NC(NC(=S)Nc1ccc(S(N)(=O)=O)cc1)C(Cl)(Cl)Cl (centres undefined)	35*	8	20	32	61*
COc1cc(C=O)ccc1Oc1nc(Nc2ccc(F)cc2F)nc(N2CCOCC2)n1	-8	-35	-5	36	2
C=CCOc1nc2c(c(=O)n(Cc3ccc(Cl)c(Cl)c3)c(=O)n2C)n1C	.	51*	-2	.	.
CSCSC1=C(C#N)C(c2ccccc2Cl)C(C(C)=O)=C(C)N1 (centres undefined)	23	55*	20	93*	-1
O=C(CNC(=O)C1CCCCC1)Nc1ccc(F)c(Cl)c1	-2	65*	6	20	-8
Cc1c2cnn(CC(=O)Nc3c(F)c(F)cc(F)c3F)c(=O)c2c(C)n1Cc1ccccc1F	9.6*	-3	-11	-13	95*
CN1C(=O)/C(=C2\SC(=S)N(NC(=O)c3cccnc3)C2=O)c2ccccc21	22	3	36	3	15
CC12CCC(C(=O)N(c3nccs3)C1=O)C2(C)C (centres undefined)	.	5	-4	.	.
CCOC(=O)CN1C(=O)S/C(=C/c2ccc(N3CCCCC3)o2)C1=O	?	-54	-162	101*	?
CCn1c2ccccc2c2nnc(SCc3ccc(C(=O)OC)o3)nc21	-2	37	41*	-75	-3
COc1ccc(CCNC(=O)C(C)Sc2ccc(C)cc2)cc1OC (centres undefined)	-3	15	-4	-2	-1
CCOC(=O)Cc1c[nH]c(=S)[nH]c1=O	2	-4	40*	37	-3
O=C(C1COc2ccccc2O1)N1CCc2ccccc21 (centres undefined)	16	-5	-6	13	79*
CCN(CC)C(=O)C1=C(C)N(Cc2ccc(OC)cc2)C(=O)C(CC(=O)NCCN2CCOCC2)C1 (centres undefined)	.	-2	8	.	.
COC(=O)CCC(=O)Nc1sc(C)c(C)c1C(N)=O	5	-1	24	90*	8
O=C(O)Cn1cc(C(=S)N2CCOCC2)c2ccccc21	98	9	28	88*	-12
O=C(O)C1=CCC=CC1C(=O)O (centres undefined)	.	12	4	.	.
COc1ccc(Cl)cc1NC(=O)c1cccc(S(=O)(=O)Nc2c(C)n(C)n(-c3ccccc3)c2=O)c1	.	-6	.	.	.
COc1ccccc1N/C=C/c1onc(C)c1[N+](=O)[O-]	2	-68	-146	40	28
COc1ccc(-c2ccc3c(N)c(C(=O)NC(C)C)sc3n2)cc1OC	0	5	8	2	-13
CC(=O)c1ccc2c(c1)N(Cc1ccc3ccccc3c1)C(=O)C(C)S2 (centres undefined)	.	.	5	.	.
COc1ccc(N(CC(=O)N/N=C/c2ccc3c(c2)OCO3)S(=O)(=O)c2ccc(NC(C)=O)cc2)cc1	1	54*	-5	-1	-9
COc1ccc(CCNC(=O)COc2ccc(S(=O)(=O)NC3CCCCC3)cc2Cl)cc1	-5	-46	-3	63*	-10
